Calls of active or inactive are those of the source. Unless noted, the call rests on the fitted dose curve; in most records, active means well fitted curve in the direction sought with a large enough effect in the repeat runs; inconclusive means weak or mixed curves; inactive means no such curve, though single readings can be large; an effect the other way counts as inactive or inconclusive.

The values below come from PubChem BioAssay (Tox21).

The subject of experiment [1] is thyroid hormone receptor (rat, GH3 cells). Nature of the experiment: qHTS assay to identify small molecule agonists of the thyroid receptor (TR) signaling pathway (AID 743066; calls by dose curve; further: potency means the concentration at half of the fitted maximal effect).
In experiment [2] the target is Estrogen receptor (Homo sapiens) (UniProt P03372). Nature of the experiment: qHTS assay to identify small molecule antagonists of the estrogen receptor alpha (ER-alpha) signaling pathway (AID 743069; active means well fitted curve in the direction sought with a large enough effect in the signal ratio in the repeat runs, not every such curve was filed as active; inconclusive means weak or mixed curves, or effect the other way; inactive means no such curve, though single readings can be large or run the other way; the % refers to the signal ratio; further: potency means the concentration at half of the fitted maximal effect). The method in brief: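 Compound effects are measured against 17beta-estradiol stimulation in HEK293 cells with a UAS-controlled beta-lactamase reporter for ER-alpha. Exposure lasts 18 hr at 37C; LiveBLAzer B/G FRET substrate follows for 2 hr at room temperature.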
Estrogen receptor (Homo sapiens), sequence (P03372 whole entry, looked up): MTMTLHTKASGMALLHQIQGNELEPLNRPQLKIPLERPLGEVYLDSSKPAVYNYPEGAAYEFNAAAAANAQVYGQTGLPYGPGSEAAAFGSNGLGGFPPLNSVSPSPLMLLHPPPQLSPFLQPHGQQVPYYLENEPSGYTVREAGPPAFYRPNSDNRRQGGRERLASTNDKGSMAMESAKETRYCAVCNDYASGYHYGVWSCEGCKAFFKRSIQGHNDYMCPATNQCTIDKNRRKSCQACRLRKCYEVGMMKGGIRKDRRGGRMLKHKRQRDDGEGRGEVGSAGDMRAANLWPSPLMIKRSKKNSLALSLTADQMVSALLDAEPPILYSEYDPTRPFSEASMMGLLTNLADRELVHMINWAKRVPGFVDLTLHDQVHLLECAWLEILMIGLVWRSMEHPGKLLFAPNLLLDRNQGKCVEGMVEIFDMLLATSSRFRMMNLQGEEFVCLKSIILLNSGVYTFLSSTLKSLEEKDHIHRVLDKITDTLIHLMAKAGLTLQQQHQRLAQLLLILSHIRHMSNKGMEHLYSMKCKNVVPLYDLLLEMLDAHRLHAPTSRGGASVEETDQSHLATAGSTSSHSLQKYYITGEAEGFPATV
On the technique in general: Quantitative high-throughput screening tests each substance at several concentrations.

The nature of experiment [3]: qHTS assay to identify small molecule antagonists of the estrogen receptor alpha (ER-alpha) signaling pathway - cell viability counter screen (AID 743074; calls by dose curve;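 further: HEK293 cells carrying ER-alpha-UAS-bla reporter stimulated with 17beta-estradiol; nearly all actives have a fitted effect of over 45% in size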).
For experiment [4], the target named is Estrogen receptor (Homo sapiens) (UniProt P03372). As to the kind of experiment: qHTS assay to identify small molecule agonists of the estrogen receptor alpha (ER-alpha) signaling pathway (AID 743075; calls by dose curve).
Experiment [5] is described as follows: qHTS assay to identify small molecule antagonists of the estrogen receptor alpha (ER-alpha) signaling pathway using the BG1 cell line (AID 743080; calls by dose curve;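 further: BG1 cells stimulated with 17beta-estradiol alongside compound; series mostly up to about 70 µM; nearly all actives have a fitted effect of over 25% in size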). The method in brief:
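Seeding, 24 h rest, compound transfer from DMSO, 17beta-estradiol addition, 21.5 h incubation, CellTiter-Fluor (30 min, 37 C), then ONE-Glo (30 min, room temperature): this sequence was run on BG1-Luc-4E2 reporter cells.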

A short description of experiment [6]: qHTS assay to identify small molecule antagonists of the estrogen receptor alpha (ER-alpha) signaling pathway using the BG1 cell line - cell viability counter screen (AID 743081).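 Further: compound given together with 17beta-estradiol as the ER stimulus; series mostly up to about 70 µM; nearly all actives have a fitted effect of over 45% in size.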
In experiment [7] the target is Aromatase (Homo sapiens) (UniProt P11511). As to the kind of experiment: qHTS assay to identify aromatase inhibitors (AID 743083). Further: series mostly up to about 70 µM; nearly all actives have a fitted effect of over 55% in size.
Aromatase (Homo sapiens), sequence (P11511 whole entry, looked up): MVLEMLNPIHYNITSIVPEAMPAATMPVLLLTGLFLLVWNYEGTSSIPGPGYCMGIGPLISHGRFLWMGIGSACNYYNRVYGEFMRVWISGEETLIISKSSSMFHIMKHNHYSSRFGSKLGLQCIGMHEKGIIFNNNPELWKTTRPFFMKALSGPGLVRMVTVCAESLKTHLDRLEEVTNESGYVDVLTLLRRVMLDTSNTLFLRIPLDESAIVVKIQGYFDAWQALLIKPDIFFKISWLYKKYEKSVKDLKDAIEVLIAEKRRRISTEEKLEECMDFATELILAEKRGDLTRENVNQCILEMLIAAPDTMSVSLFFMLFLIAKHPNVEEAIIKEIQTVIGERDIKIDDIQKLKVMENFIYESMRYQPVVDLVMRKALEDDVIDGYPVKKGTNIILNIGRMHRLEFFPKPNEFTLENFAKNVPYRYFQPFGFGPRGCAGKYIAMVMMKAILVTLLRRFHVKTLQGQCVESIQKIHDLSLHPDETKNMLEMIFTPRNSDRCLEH
Experiment [8] is described as follows: qHTS assay to identify aromatase inhibitors - cell viability counter screen (AID 743084).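 Further: cells stimulated with testosterone during compound exposure; nearly all actives have a fitted effect of over 55% in size.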
Experiment [9] addresses Aryl hydrocarbon receptor (Homo sapiens) (UniProt P35869). As to the kind of experiment: qHTS assay to identify small molecule that activate the aryl hydrocarbon receptor (AhR) signaling pathway (AID 743085). Further: nearly all actives have a fitted effect of over 15% in size. Further: potency means the concentration at half of the fitted maximal effect.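 On activation: HG2L7.5c1 human HepG2 liver cells with stably integrated DRE-driven firefly reporter; series mostly up to about 70 µM.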 The method in brief: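 Reporter assay in engineered HepG2 line HG2L7.5c1, whose plasmid carries twenty dioxin responsive elements upstream of firefly luciferase. Treatment lasted 24 h at 37C; ONE-Glo luminescence gauged induction.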

Experiment [10] in a line: qHTS assay to identify small molecule that activate the aryl hydrocarbon receptor (AhR) signaling pathway - cell viability counter screen (AID 743086).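 Further: HepG2 liver cells carrying the AhR DRE luciferase reporter; series mostly up to about 70 µM; nearly all actives have a fitted effect of over 45% in size.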 The gist of the method:
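Cytotoxicity counter screen: CellTiter-Fluor signal (30 min, 37 C) in 4000 HepG2 cells/well carrying the DRE-luciferase reporter, following 24 h compound exposure at 37 C.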

In experiment [11] the target is Peroxisome proliferator-activated receptor gamma (Homo sapiens) (UniProt P37231). As to the kind of experiment: qHTS assay to identify small molecule agonists of the peroxisome proliferator-activated receptor gamma (PPARg) signaling pathway (AID 743094; active means well fitted activation curve with a large enough effect in the signal ratio in the repeat runs, not every such curve was filed as active; inconclusive means weak or mixed curves, or effect the other way; inactive means no such curve, though single readings can be large or run the other way; the % refers to the signal ratio). The gist of the method: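 GeneBLAzer PPARg UAS-bla HEK293H cells carrying a stably integrated beta-lactamase reporter were pre-incubated 5 h at 37C, then exposed to compounds in DMSO for 17 h at 37C; LiveBLAzer B/G FRET substrate was added for 1 h at room temperature and fluorescence read.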
Peroxisome proliferator-activated receptor gamma (Homo sapiens), sequence (P37231 whole entry, looked up): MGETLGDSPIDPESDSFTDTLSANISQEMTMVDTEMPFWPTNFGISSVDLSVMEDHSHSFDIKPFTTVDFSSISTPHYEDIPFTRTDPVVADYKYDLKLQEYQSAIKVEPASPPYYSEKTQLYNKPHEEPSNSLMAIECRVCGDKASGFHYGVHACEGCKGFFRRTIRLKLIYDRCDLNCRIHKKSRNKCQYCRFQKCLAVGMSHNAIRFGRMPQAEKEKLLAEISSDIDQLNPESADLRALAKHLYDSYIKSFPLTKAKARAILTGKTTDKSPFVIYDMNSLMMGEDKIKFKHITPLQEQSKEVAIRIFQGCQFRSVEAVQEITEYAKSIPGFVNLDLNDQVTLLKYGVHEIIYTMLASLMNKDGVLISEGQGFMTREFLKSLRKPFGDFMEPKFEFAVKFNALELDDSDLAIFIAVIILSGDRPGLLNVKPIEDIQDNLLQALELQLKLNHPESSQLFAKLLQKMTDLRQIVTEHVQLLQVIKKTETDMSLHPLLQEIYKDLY

For experiment [12] the target is unchanged. As to the kind of experiment: qHTS assay to identify small molecule antagonists of the peroxisome proliferator-activated receptor gamma (PPARg) signaling pathway (AID 743191; calls by dose curve; further: series mostly up to about 63 µM; nearly all actives have a fitted effect of over 30% in size). The method in brief:
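Beta-lactamase reporter under UAS control in HEK293H PPARg-bla cells; compound treatment 17 h at 37C. Read-out: fluorescence intensity after 1 h room-temperature incubation with LiveBLAzer B/G FRET substrate.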

Experiment [13] in a line: qHTS assay to identify small molecule antagonists of the peroxisome proliferator-activated receptor gamma (PPARg) signaling pathway - cell viability counter screen (AID 743194). Further: nearly all actives have a fitted effect of over 55% in size. Further: potency means the concentration at half of the fitted maximal effect. The method in brief: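 Viability was measured as CellTiter-Glo luminescence in GeneBLAzer PPARg UAS-bla HEK293H cells. These cells had been exposed 17 h at 37 C to compounds together with rosiglitazone at 50 nM final, with the beta-lactamase readout taken in the same wells.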

Experiment [14] is described as follows: qHTS assay for small molecule agonists of the antioxidant response element (ARE) signaling pathway (AID 743202; active means well fitted activation curve with a large enough effect in the signal ratio in the repeat runs, not every such curve was filed as active; inconclusive means weak or mixed curves, or effect the other way; inactive means no such curve, though single readings can be large or run the other way; the % refers to the signal ratio). The method in brief: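 An ARE-responsive beta-lactamase gene stably integrated in HepG2 cells serves as reporter. After 5 h plating and 16 h compound incubation at 37 C, fluorescence of the B/G FRET substrate was measured.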
The nature of experiment [15]: qHTS assay for small molecule agonists of the antioxidant response element (ARE) signaling pathway - cell viability counter screen (AID 743203; calls by dose curve; further: nearly all actives have a fitted effect of over 55% in size). The gist of the method: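 CellSensor ARE-bla HepG2 cells, 2,000 per well, rested 5 hrs at 37C/5% CO2, then exposed to compound in DMSO for 16 hrs; viability read as CellTiter-Glo luminescence after 30 min at room temperature, in the reporter wells.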

Experiment [16] in a line: qHTS assay for small molecule activators of the heat shock response signaling pathway - cell viability counter screen (AID 743209). Further: nearly all actives have a fitted effect of over 50% in size. The gist of the method: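 CellSensor HSE-bla HeLa cells, plated overnight at 37 C/5% CO2, were exposed to compounds in DMSO for 5 h at 37 C. Viability was then read in the same wells by CellTiter-Glo luminescence after 30 min at room temperature.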

Experiment [17] is described as follows: qHTS assay for small molecule activators of the heat shock response signaling pathway (AID 743210; active means well fitted activation curve with a large enough effect in the signal ratio in the repeat runs, with a control signal flat, not every such curve was filed as active; inconclusive means weak or mixed curves; the % refers to the signal ratio;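 further: HeLa cells with beta-lactamase reporter driven by heat shock elements; series mostly up to about 63 µM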). The gist of the method: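 In HSE-bla HeLa cells, 5 h compound incubation (37 C) precedes addition of LiveBLAzer B/G substrate; after 2.5 h at room temperature, fluorescence intensity indicates reporter induction.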
Experiment [18] deals with Estrogen receptor (Homo sapiens) (UniProt P03372). As to the kind of experiment: qHTS assay to identify small molecule agonists of the estrogen receptor alpha (ER-alpha) signaling pathway using the BG1 cell line (AID 743079). Further: nearly all actives have a fitted effect of over 20% in size.
Experiment [19] in a line: qHTS assay to identify small molecule antagonists of the thyroid receptor (TR) signaling pathway (AID 743065). The method in brief: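 Antagonism measured as loss of luciferase signal in GH3 cells stably carrying a TRE-luciferase reporter, co-treated with compound and T3 (1 nM final) for 23.5 h at 37 C. Viability was read in the same well by CellTiter-Fluor.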

Aryl hydrocarbon receptor (Homo sapiens), sequence (P35869 whole entry, looked up): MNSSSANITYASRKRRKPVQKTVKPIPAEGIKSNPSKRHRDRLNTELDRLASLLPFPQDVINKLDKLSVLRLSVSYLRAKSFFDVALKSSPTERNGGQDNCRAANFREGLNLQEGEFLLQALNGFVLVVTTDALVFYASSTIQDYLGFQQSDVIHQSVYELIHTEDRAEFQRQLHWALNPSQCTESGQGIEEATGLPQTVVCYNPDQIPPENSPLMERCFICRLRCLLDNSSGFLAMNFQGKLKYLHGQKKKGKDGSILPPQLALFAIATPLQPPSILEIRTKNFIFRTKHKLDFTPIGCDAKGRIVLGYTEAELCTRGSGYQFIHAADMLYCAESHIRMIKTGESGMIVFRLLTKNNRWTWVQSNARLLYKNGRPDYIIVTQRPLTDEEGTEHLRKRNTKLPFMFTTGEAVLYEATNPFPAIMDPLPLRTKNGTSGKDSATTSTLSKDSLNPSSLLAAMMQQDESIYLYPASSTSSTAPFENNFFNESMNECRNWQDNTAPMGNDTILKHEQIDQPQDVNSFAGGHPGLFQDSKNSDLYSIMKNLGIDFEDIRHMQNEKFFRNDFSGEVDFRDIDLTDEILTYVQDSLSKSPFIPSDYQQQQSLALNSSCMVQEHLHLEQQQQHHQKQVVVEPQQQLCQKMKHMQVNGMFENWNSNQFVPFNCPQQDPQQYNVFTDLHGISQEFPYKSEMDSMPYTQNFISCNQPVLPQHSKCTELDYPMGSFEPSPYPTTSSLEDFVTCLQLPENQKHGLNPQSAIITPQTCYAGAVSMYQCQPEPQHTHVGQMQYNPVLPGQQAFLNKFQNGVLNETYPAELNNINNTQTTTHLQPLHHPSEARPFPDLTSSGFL

Consider `COc1nc(C)nc(N)n1`, for which the Potency result in experiment [1], in experiment [2], in experiment [4], in experiment [5], in [7] and in experiment [8] was “inactive” throughout. For the same compound, the Potency entry in [9], in [10], in experiment [13] and in experiment [14] was “inactive” throughout. Moreover, the call in experiment [3], in experiment [6], in [11], in [12], in [15] and in experiment [16] was inactive. Besides, in [17], the compound was classed as inactive.

In the case of `CC(=O)c1ccc(C)cc1`, the Potency entry in [2], in experiment [4], in experiment [18], in experiment [5], in [7] and in experiment [8] was “inactive” each time. In addition, the Potency result in experiment [9], in experiment [10], in experiment [13] and in experiment [14] was “inactive” in each case. For the same compound, the result in experiment [3], in experiment [6], in [11], in experiment [12], in experiment [15] and in experiment [16] was inactive. For the same compound, in experiment [17], the result was inactive.

As to `COc1ccc2cc(C=O)ccc2c1`, the Potency entry in [13] and in experiment [14] was “inactive” each time. Further, the call in experiment [15], in [16] and in experiment [17] was inactive.

For the compound `Cc1c(F)cc2c(=O)c(C(=O)O)cn3c2c1CCC3C` (stereo not drawn), in [14], the Potency result is “inactive”. Further, the result in [15], in experiment [16] and in experiment [17] was inactive.

With `CCn1c(=O)c2c(nc(/C=C/c3ccc(OC)c(OC)c3)n2C)n(CC)c1=O`, the Potency entry in [13] and in experiment [14] was “inactive” each time. In addition, the call in experiment [15], in experiment [16] and in experiment [17] was inactive.

In the case of `Cc1ccc(Nc2ccc(O)c3c2C(=O)c2ccccc2C3=O)cc1`, the Potency result in [1], in [2], in experiment [4], in experiment [18], in [5] and in experiment [7] was “inactive” in each case. Besides, the Potency entry in experiment [8] and in experiment [10] was “inactive” throughout. Further, the outcome in experiment [3], in experiment [6], in experiment [11], in experiment [12], in experiment [15] and in experiment [16] was inactive. The compound was called inactive in experiment [17].

Take `O=C(O)Cc1cc(I)c(Oc2cc(I)c(O)c(I)c2)c(I)c1`: the values for the Potency in experiment [1], in experiment [2] and in [13] were 0.003 µM (active), 15.2 µM [inconclusive] (active) and 19.1 µM (active), respectively. In addition, the call in experiment [3], in [6] and in experiment [16] was inactive. The Potency entry in [4], in experiment [5], in experiment [7], in experiment [8], in experiment [9] and in experiment [10] was “inactive” each time.

Take `OCCN1C[C@H](O)[C@@H](O)[C@H](O)[C@H]1CO`: the Potency entry in [1], in experiment [2], in [4], in experiment [18], in experiment [5] and in experiment [7] was “inactive” each time. Moreover, the Potency result in experiment [8], in experiment [9], in experiment [10], in experiment [13] and in experiment [14] was “inactive” throughout. The result in experiment [3], in experiment [6], in experiment [11], in [12], in experiment [15] and in [16] was inactive. Further, the compound was classed as inactive in [17].

On to `CO[Si](OC)(OC)OC`, for which the Potency entry in experiment [1], in experiment [7], in experiment [8], in experiment [9], in experiment [10] and in experiment [13] was “inactive” in each case. For the same compound, the Potency result in experiment [14] was “inactive”. The call in [3], in experiment [6], in [15], in experiment [16] and in [17] was inactive.

Turning to `COc1ccc(NC(C)=O)cc1`, the Potency result in experiment [1], in experiment [7], in experiment [8], in [9], in experiment [10] and in experiment [13] was “inactive” throughout. Besides, the Potency result in [14] is “inactive”. In addition, the compound was called inactive in experiment [6], in [11], in experiment [15], in [16] and in [17].

`c1cc(CN2CCCCC2)cc(OCCCNc2nc3ccccc3s2)c1`: the Potency in [19] was 23.7 µM (active); in experiment [9], 26.6 µM (active). Besides, the Potency result in experiment [2], in experiment [4], in [8] and in experiment [14] was “inactive” each time. The outcome in experiment [6], in experiment [11], in experiment [15], in experiment [16] and in [17] was inactive.
